Experimental data as given in PubChem BioAssay AID1117319 (Southern Research Institute, 2015).
Values joined by “and” are separate entries in the source; they are usually repeats but may differ in a detail not shown here. Identical values can stand only once. The whole screen tested about 260,000 compounds, of which about 1,500 (0.58%) were called active. Roughly 5% stayed inconclusive and do not appear here.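 Rule for the calls: active = inhibition above a set limit at one or more doses, reproduced on every date tested; inconclusive = results disagree between test dates, or hit never tested in dose response; inactive = the rest.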 A selection follows. Measured potencies and affinities stand elsewhere.

Target: Virion infectivity factor (Human immunodeficiency virus type 1 group M subtype B (isolate BH10)) + Virion infectivity factor (Human immunodeficiency virus type 1 group M subtype B (isolate BRU/LAI)) + Virion infectivity factor (Human immunodeficiency virus type 1 group M subtype B (isolate PCV12)) + Virion infectivity factor (Human immunodeficiency virus type 1 group M subtype B (isolate HXB2)) + DNA dC->dU-editing enzyme APOBEC-3G (Homo sapiens) (UniProt P69720+P69721+P69722+P69723+Q9HC16)
Assay: HIV-1 Vif–A3G interaction blockers – biochemical, TR-FRET, GST-Vif 1-94, biotin-A3G peptide, dose response retest, primary screen (AID 1117319);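 note: Vif residues 1-94 fused to GST binding biotinylated APOBEC3G peptide 110-148; 0% = full assay without inhibitor and 100% = GST in place of GST-Vif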
Conditions: TR-FRET GST-Vif / biotin-A3G peptide binding; hits give high values

inhibition, inactive:
Cc1cccc(NC(=O)CN2CCN(C(=O)c3oc4c(Cl)cccc4c3C)CC2)c1C -10%
Cc1cccc(Nc2nc(N)c([N+](=O)[O-])c(N3CC(C)OC(C)C3)n2)c1 (configuration not stated) -1.71%
COC(Cc1nnc(SC)n1-c1ccccc1)OC 6.71%
COC(Cc1n[nH]c(=S)n1-c1ccc(Cl)cc1)OC -7.57%
Cc1ccc(C2N(c3ccccc3)C(=S)N3CCCN23)cc1 (configuration not stated) 19.3%
O=S(=O)(O)c1ccc(O)c2cc(Nc3ccccc3)ccc12 -8.31%
Nc1ccc(C(=O)Nc2ccc3cc(S(=O)(=O)O)ccc3c2)cc1 7.06%
O=C(O)c1cc(NS(=O)(=O)c2ccc3ccccc3c2)ccc1O -12.2%
O=C(O)c1cc(S(=O)(=O)O)cc(Nc2c3ccccc3nc3ccccc23)c1O 5.42%
CC(=O)Nc1ccc2c(O)cc(S(=O)(=O)O)cc2c1 19.9%
O=C(O)c1cc2cc(S(=O)(=O)O)ccc2cc1O 26.7%
COc1ccccc1Nc1ccc2c(O)cc(S(=O)(=O)O)cc2c1 15.2%
Nc1ccc(C(=O)Nc2ccc3c(O)cc(S(=O)(=O)O)cc3c2)cc1 29.1%
COc1ccccc1CNC(=O)CNC(=O)Cn1cnc2ccccc2c1=O 8.94%
COC(=O)c1c(NC(=O)C2(C)Cc3ccccc3C(=O)O2)sc2c1CCCC2 (configuration not stated) 20.6%
O=C(Nc1nnc(Cc2ccccc2)s1)C1CCC1 6.12%
NC(=O)CN(N=Nc1cccc([N+](=O)[O-])c1)c1cccc([N+](=O)[O-])c1 10.3%
COc1ccccc1C(=O)NC(CCSC)C(=O)NNC(=O)c1ccc(F)cc1 (configuration not stated) -6.52%
CCCN(C(=O)c1cc(S(=O)(=O)N(C)c2ccc(OCC)cc2)ccc1C)C1CCS(=O)(=O)C1 (configuration not stated) 2.41%
Cc1nnc(SCC(=O)Nc2ccccc2)n1CCc1ccccc1 -1.11%
CC1(C)CC(NS(=O)(=O)c2ccccc2)CC(C)(C)N1 13.5%
CC1(C)CC(NC(=O)C(c2ccccc2)c2ccccc2)CC(C)(C)N1 -4.99%
CC(C)(C)c1cc(NC(=O)CCSc2nnc3ccccn23)cc(C(C)(C)C)c1 -5.51%
O=C1/C(=C\c2ccc3c(c2)OCO3)CCC/C1=C/c1ccc2c(c1)OCO2 1.07%
O=C1/C(=C/Nc2ccc3c(c2)OCO3)CCc2ccccc21 27.2%
O=C1CCCC/C1=C/Nc1ccc(C(=O)O)cc1 28.3%
O=C1CCC/C1=C/Nc1ccc(Cl)cc1 -0.33%
CC(C)(C)NC(=O)Cn1c(=O)c(=O)n(Cc2ccccc2)c2ccc(Cl)cc21 -13.9%
NS(=O)(=O)c1ccc(NC(=S)N2CCN(c3ccc(Cl)c(Cl)c3)CC2)cc1 -1.39%
Cc1ccc(-n2ncc3c(NCc4cccnc4)ncnc32)cc1C -0.06%
CC(=O)Nc1ccc2c(COC(=O)CC3Sc4ccccc4NC3=O)cc(=O)oc2c1 (configuration not stated) -2.31%
COCCN(C(=O)COC(=O)CCn1c(C)csc1=O)c1c(N)n(Cc2ccccc2)c(=O)[nH]c1=O 3.17%
COC(=O)[C@@H](N)Cc1ccc(O)cc1 1.26%
COC(=O)C(N)Cc1ccc(O)c(O)c1 (configuration not stated) 21.5%
CC(NC(=O)Cn1cnnn1)C12CC3CC(CC(C3)C1)C2 (configuration not stated) -1.37%
O=C(Cc1csc(N2CCOCC2)n1)N/N=C/c1ccccc1C(=O)O 6.57%
COc1ccc(/C=N/NC(=O)CCN2CCN(c3ccccc3)CC2)c(OC)c1OC 8.69%
O=C(CCN1CCN(c2ccccc2)CC1)N/N=C/c1ccccc1O -5.36%
O=C(Cc1csc(N2CCOCC2)n1)N/N=C/c1ccc(Cl)cc1Cl -5.97%
Cc1cccc(NC(=S)NCc2ccc(F)cc2)c1 -7.76%
Cc1nn(C)c(Cl)c1C(=O)NCC(=O)O -8.59%
CCN1CCCC1Cn1cnc2c([nH]c3cccc(Cl)c32)c1=O (configuration not stated) 32.2%
Cc1ccc(S(=O)(=O)n2nc(OC(=O)c3ccco3)cc2N)cc1 7.76%
COc1ccc(OC)c(NC(=O)COC(=O)c2ccc(S(=O)(=O)N3CCCCC3)cc2)c1 -4.24%
COc1ccc(OCCCC(=O)OC(C)C(=O)Nc2ccc(S(N)(=O)=O)cc2)cc1 (configuration not stated) 1.05%
CC1CCC(NC(=O)c2cc(Cl)nc3ccccc23)CC1 (configuration not stated) -9.79%
Cc1noc(/C=C/c2ccco2)c1S(=O)(=O)N1CCC(C(=O)N2CCc3ccccc32)CC1 10.8%
Cc1noc(/C=C/c2ccco2)c1S(=O)(=O)N1CCC(C(=O)N2CCc3ccccc3C2)CC1 26.3%
CCOC(=O)c1c(C)[nH]c(C(=O)CSc2nnnn2-c2ccc(C)cc2)c1C -6.65%
CCOc1cc(C)c(Cl)cc1S(=O)(=O)N(CC)CC -2.91%
CC1CCCN(S(=O)(=O)c2ccc(S(=O)(=O)NC(C)c3cccs3)cc2)C1 (configuration not stated) -0.23%
CCOc1ccc(NC(=O)CC(=O)Nc2ccc(OCC)cc2)cc1 3.52%
COc1ccc(C(=O)NC2c3ccccc3-c3ccccc32)cc1 6.08%
C=CCSc1nnc(Cc2c(C)[nH]c3ccccc23)o1 12.5%
Cc1[nH]c2ccccc2c1Cc1nnc(SCC(N)=O)o1 9.95%
Cc1ccc(CNC(=O)COC(=O)Cn2nc(C)c([N+](=O)[O-])c2C)cc1 2.03%
NC(=S)N=Nc1c(O)[nH]c2ccc(F)cc12 14.4%
Cc1ccc2[nH]c(O)c(N=NC(N)=S)c2c1 16.9%
CNC(=S)NNc1nncc2ccccc12 -3.6%
CC(C)n1cnc2c(=S)nc[nH]c21 14.2%
O=C(CSc1nnnn1-c1cccc2ccccc12)N1CCOCC1 10.1%
CC(=C\c1ccccc1)/C=C1/SC(=S)N(C(C(=O)O)C(C)C)C1=O (configuration not stated) -2.28%
CCC(C(=O)O)N1C(=O)/C(=C/c2cccn2C)SC1=S (configuration not stated) 21.2%
CC(/C=C1\SC(=S)N(C(C(=O)O)C(C)C)C1=O)=C\c1ccccc1 (configuration not stated) 9.15%
CC(C)C(C(=O)O)N1C(=O)/C(=C/c2cccn2C)SC1=S (configuration not stated) 5.17%
CN(CCC#N)C(=O)COC(=O)c1ccccc1OCc1ccccc1Cl 23.6%
CCCCCCOc1ccc(N2C(=O)CC(N(CCc3ccc(S(N)(=O)=O)cc3)C(C)=O)C2=O)cc1 (configuration not stated) -1.36%
CN1/C(=C/C(=S)NC(=O)C2CCC2)C(C)(C)c2ccccc21 3.95%
CCn1c(SCC(=O)NCc2cccs2)nnc1-c1cccs1 2.35%
CCOc1ccccc1NC(=O)CCN1CCN(S(=O)(=O)c2ccc(Br)cc2)CC1 -2.68% and -11.1%
Cc1cccc(C)c1NC(=O)CCS(=O)(=O)c1ccc(Br)cc1 -1.3%
Cc1ccc(S(=O)(=O)CCC(=O)Nc2ccc(Br)cc2)cc1 21.8%
CCN(CC)c1ccc(NC(=O)CCS(=O)(=O)c2cccc3nsnc23)c(C)c1 12.7%
O=C(CCS(=O)(=O)c1ccc(Br)cc1)Nc1ccccc1Cl 24.5%
CCc1ccc(NC(=O)CCS(=O)(=O)c2ccc(Br)cc2)cc1 11.1%
Cc1cccc(NC(=O)CCS(=O)(=O)c2ccc(Br)cc2)c1 3.92%
CCOc1ccc(NC(=O)CCS(=O)(=O)c2ccc(C)cc2)cc1 -2.94%
O=C(CN(Cc1ccc(F)cc1)C(=O)CNS(=O)(=O)c1ccccc1)NCc1ccco1 -1.61%
CC(=O)N1CCN(S(=O)(=O)c2ccc(Cl)cc2F)CC1 -2.38%
CC(C)c1nc(SCC(=O)N2CC(=O)Nc3ccccc32)c2ccccc2n1 -15.6%
C#CCOCCOCCOCCNc1nc(N2CCN(C(=O)[C@H](CO)n3cc([C@@H](N)C(C)C)nn3)CC2)nc(N2CCN(C(=O)[C@H](CCC(=O)O)n3cc([C@@H](N)CCCCN)nn3)CC2)n1 19.7%
Cc1ccccc1-n1nc2c(c1NC(=O)c1cc3ccccc3o1)CS(=O)(=O)C2 0.92%
COc1ccc(F)cc1CN1CCN(C(=O)CCC(=O)Nc2nnc(C(C)C)s2)CC1 1.87%
O=C(Nc1cccc(C(F)(F)F)c1)Oc1ccccc1N1CCOCC1 4.5%
COc1ccc(Cl)cc1NC(=O)CCS(=O)(=O)c1ccc(C)cc1 0.29%
COc1ccc([N+](=O)[O-])cc1NC(=O)CCS(=O)(=O)c1ccc(Br)cc1 23.2%
Cc1ccccc1NC(=O)CCS(=O)(=O)c1ccc(Br)cc1 19.3%
COC(=O)c1ccccc1NC(=O)CCS(=O)(=O)c1ccc(Br)s1 -6.38%
CCNC(=O)CSc1nnc(-c2cc(-c3ccc(Cl)cc3)nc3ccccc23)o1 -0.32%
O=C(OCc1cn([C@H]2CN(CC3CCCCC3)[C@@H](c3ccc(Cl)cc3)C[C@@H]2O)nn1)c1ccccc1 -2.33%
CC1CCCCC1NC(=O)CSc1nnc(COc2ccc(Cl)cc2)o1 (configuration not stated) 3.41%
Cc1nc(-c2ccc(S(=O)(=O)Nc3ccc(Br)cc3Cl)s2)cs1 -10.4%
